Assay results as given in PubChem BioAssay (NCATS).
Records with an inconclusive call do not appear. Activity calls are given as the source filed them. The call rests on the fitted dose curve.

Assay: Cytotoxicity counterscreen for inhibitors of SARS-CoV-2 cell entry (AID 1645845); further: nearly all actives have a fitted effect of over 50% in size
Conditions: cell viability (SARS-CoV-2 entry assay cells); series mostly up to 57.1 µM; activity change, negative = cytotoxicity: at the top concentration
Method in brief: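 Expi293F/hACE2 cells seeded overnight; cpd pin-transferred in DMSO, 1 h preincubation, + media, 48 h 37 C 5% CO2; ATPLite 1step luminescence; normalized to cells and no cells.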
On the % scale 0 is the no-effect control and ±100 the full control effect; potency means the concentration at half of the fitted maximal effect.

| Compound | Potency | activity change, negative = cytotoxicity | outcome |
| --- | --- | --- | --- |
| CCC1CCCCN1C(=O)n1ncc(C(O)(c2ccccc2)c2ccccc2)n1 (stereo unspecified) | 11.2 µM (active) | – | – |
| NS(=O)(=O)c1ccc(NC(=S)N2CCN(C/C=C/c3ccccc3)CC2)cc1 | – | -24.4% (inactive) | – |
| O=C(NO)C1(CS(=O)(=O)c2ccc(Oc3ccc(Cl)cc3)cc2)CCOCC1 | – | -17.4% (inactive) | – |
| CNC(=O)c1ccccc1Nc1nc(Nc2ccc3c(c2OC)CCC[C@@H](N2CCN(CCO)CC2)C3)ncc1Cl | – | -20.3% (inactive) | – |
| CO[C@H]1C[C@@H]2CC[C@@H](C)[C@@](O)(O2)C(=O)C(=O)N2CCCC[C@H]2C(=O)O[C@H]([C@H](C)C[C@@H]2CC[C@@H](OCCO)[C@H](OC)C2)CC(=O)[C@H](C)/C=C(/C)[C@@H](O)[C@@H](OC)C(=O)[C@H](C)C[C@H](C)/C=C\C=CC=C1C | – | -0.862% (inactive) | – |
| Cc1ccc(-c2nn(C(C)(C)CNC(=O)c3ccncc3)c3ncnc(N)c23)cc1 | – | -7.22% (inactive) | – |
| CC[C@@H]1[C@H](F)C(=O)N[C@@H]1COc1nccc2cc(C(N)=O)c(OC)cc12 | – | – | inactive |
| Cc1c(CN2CCN(C(=O)[C@H](C)O)CC2)sc2c(N3CCOCC3)nc(-c3cnc(N)nc3)nc12 | – | -13.8% (inactive) | – |
| COc1ccc2[nH]c(C(=O)N3CCC(CC(C)(C)O)CC3)cc2c1 | – | – | inactive |
| COc1ccc(C(=O)C2CCN(CC(=O)N(Cc3nc4c(c(=O)[nH]3)COCC4)CC3CC3)CC2)cc1 | – | – | inactive |
| CN1CCN(C(=O)c2ccc(-c3ccc4c(C=O)c(O)ccc4c3)s2)CC1 | – | -5.89% (inactive) | – |
| N#C/C(=C(/N)Sc1ccc(N)cc1)c1ccccc1C(F)(F)F | – | -16.7% (inactive) | – |
| CN(Cc1ccccc1)C(=O)c1ccc(S(=O)(=O)Nc2ccccc2)cc1 | – | – | inactive |
| COC(=O)/C=C/C(=O)N(O)CCCCNCc1ccc(COC(=O)Nc2cccc3ccccc23)cc1 | – | -10.2% (inactive) | – |
| C=C1C(=O)OC2/C=C(/C)CC/C=C(/C)CCC12 (stereo unspecified) | – | 1.64% (inactive) | – |
| CO[C@H]1C[C@@H]2CC[C@@H](C)[C@@](O)(O2)C(=O)C(=O)N2CCCC[C@H]2C(=O)O[C@H]([C@H](C)C[C@@H]2CC[C@@H](OP(C)(C)=O)[C@H](OC)C2)CC(=O)[C@H](C)/C=C(\C)[C@@H](O)[C@@H](OC)C(=O)[C@H](C)C[C@H](C)/C=C/C=C/C=C/1C | – | -27.2% (inactive) | – |
| C=CC(=O)N1CCC[C@H](n2c(=O)n(-c3ccc(Oc4ccccc4)cc3)c3c(N)ncnc32)C1 | – | 3.78% (inactive) | – |
| C[C@@H](Nc1ncnc2[nH]c(-c3ccc(O)cc3)cc12)c1ccccc1 | – | 3.13% (inactive) | – |
| Nc1ncnc2c1ncn2[C@@H]1O[C@H](CO)C[C@H]1O | – | -8.02% (inactive) | – |
| CC(=O)N1c2ccc(-c3ccc(C(=O)O)cc3)cc2[C@H](Nc2ccc(Cl)cc2)C[C@@H]1C | – | -8.07% (inactive) | – |
| CC(/C=C/C(=O)NO)=C\[C@@H](C)C(=O)c1ccc(N(C)C)cc1 | 7.94 µM (active) | – | – |
| COC(=O)N1CC2(CC2)C[C@H](C(=O)NO)[C@H]1C(=O)N1CCN(c2ccccc2)CC1 | – | – | inactive |
| N#Cc1ccnc(Nc2cc(C3CCN(C4COC4)CC3)cc(N3CCC(F)(F)C3)n2)c1 | 8.91 µM (active) | – | – |
| C=CC(=O)N1CCC(C2CCNc3c(C(N)=O)c(-c4ccc(Oc5ccccc5)cc4)nn32)CC1 (stereo unspecified) | – | -19.4% (inactive) | – |
| CNCCN(C)Cc1cn[nH]c1-c1ccc(OC2CC(OCCC3CCOCC3)C2)cc1 (stereo unspecified) | – | -9.3% (inactive) | – |
| O=C(C1CC1)N1CC[C@@H](Cc2n[nH]c(=O)n2-c2ccc(-c3ccc4occc4c3)cc2)C1 | 4.47 µM (active) | – | – |
